G9a block = inhibitors of human histone lysine methyltransferase G9a. G9a H3K9 monomethylation, AlphaScreen, 2 h. Potency, µM (top dose mostly 102 µM), inactives show top-dose activity, negative = inhibition, hits mostly inhibitors. 8.8% of 350,000 active. AID 504332; also: % is scaled to controls: 0 for no effect and ±100 for the full control effect; nearly all actives have a fitted effect of over 75% in size
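Compounds were preincubated with 20 nM G9a for 15 min, after which biotinylated H3K9 peptide (500 nM) and SAM (20 uM) started a 2 h room-temperature reaction. Monomethylated product was quantified by antibody-based AlphaScreen chemiluminescence.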
HP1b chromo inh = blocks HP1-beta chromodomain binding to methylated histone tails | 0.56% of 390,000 active | P83916 | AlphaScreen HP1-beta / biotin-H3K9me3 peptide binding | AID 540317 | Potency, µM (series often up to 114 µM), for inactives: at the highest dose activity change, negative = inhibition, usual class: inhibitors; also: nearly all actives have a fitted effect of over 70% in size
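AlphaScreen: HP1-beta (50 nM) preformed 30 min with biotin-H3(1-18)K9me3 peptide (50 nM) in PBS pH 7.4, 0.01% Tween-20. Compound added for 30 min at RT, then streptavidin donor/nickel chelate acceptor beads (10 ug/mL) for 30 min.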
Sfp PPTase inh = blocks B. subtilis Sfp PPTase activity; Q9F4F7; Biochemical Sfp PPTase activity, qHTS; Potency, µM, for inactives: largest response in the series, negative = inhibition, hits mostly inhibitors; 3.5% of 310,000 active;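 also: the enzyme is Sfp with the accession as filed and its product quenches rhodamine fluorescence; 0% = enzyme reaction without inhibitor and -100% = no enzyme wells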
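Step 1, compound plus 15 nM Sfp-PPTase, 15 min, room temperature. Step 2, add rhodamine-CoA (5 uM) and BHQ-2-YbbR (12.5 uM). Step 3, read 525/598 nm fluorescence at 0 and 30 min.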
JMJD2A Tudor = inhibitors of human JMJD2A Tudor domain. AlphaScreen JMJD2A-Tudor / H3K4me3 peptide binding. Potency, µM (highest dose often 114 µM), without a hit: at the highest dose activity change, negative = inhibition, most hits filed as inhibitors. 4.4% of 390,000 active; also: % is scaled to controls: 0 for no effect and ±100 for the full control effect; nearly all actives have a fitted effect of over 50% in size
Target sequence (O75164 whole entry, looked up, the tested form may be a part): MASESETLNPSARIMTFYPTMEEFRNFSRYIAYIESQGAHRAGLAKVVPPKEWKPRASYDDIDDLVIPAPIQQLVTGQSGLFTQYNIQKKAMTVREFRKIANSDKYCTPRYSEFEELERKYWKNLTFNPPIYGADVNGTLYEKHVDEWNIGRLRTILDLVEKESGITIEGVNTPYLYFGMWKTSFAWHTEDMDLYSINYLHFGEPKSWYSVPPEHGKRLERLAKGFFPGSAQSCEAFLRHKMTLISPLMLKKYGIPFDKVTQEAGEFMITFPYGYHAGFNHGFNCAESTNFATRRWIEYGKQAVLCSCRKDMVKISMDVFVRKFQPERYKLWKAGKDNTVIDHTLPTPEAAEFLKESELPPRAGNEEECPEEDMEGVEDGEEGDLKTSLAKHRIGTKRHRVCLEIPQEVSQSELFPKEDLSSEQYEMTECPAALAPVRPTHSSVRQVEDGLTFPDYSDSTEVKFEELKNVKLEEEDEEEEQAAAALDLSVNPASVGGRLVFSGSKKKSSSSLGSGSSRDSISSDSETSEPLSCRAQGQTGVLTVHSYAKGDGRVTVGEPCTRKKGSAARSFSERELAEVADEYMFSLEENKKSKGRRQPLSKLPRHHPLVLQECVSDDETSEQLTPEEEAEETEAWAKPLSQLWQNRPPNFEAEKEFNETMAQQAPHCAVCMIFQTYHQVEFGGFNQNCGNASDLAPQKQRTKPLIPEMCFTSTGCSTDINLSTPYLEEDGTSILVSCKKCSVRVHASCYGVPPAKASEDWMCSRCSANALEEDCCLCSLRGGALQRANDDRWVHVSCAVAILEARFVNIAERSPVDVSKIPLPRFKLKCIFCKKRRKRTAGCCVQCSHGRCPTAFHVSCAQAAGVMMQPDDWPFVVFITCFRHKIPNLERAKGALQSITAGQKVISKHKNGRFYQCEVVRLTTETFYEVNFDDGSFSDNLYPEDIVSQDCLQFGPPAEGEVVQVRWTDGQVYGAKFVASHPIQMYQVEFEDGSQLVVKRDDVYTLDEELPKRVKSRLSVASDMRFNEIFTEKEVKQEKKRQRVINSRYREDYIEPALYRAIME
BAZ2B block = BAZ2B (human) inhibition. Q9UIF8. AlphaScreen BAZ2B-H3K14Ac peptide displacement. Potency, µM (doses to about 114 µM), inactives show at the top dose activity change, negative = inhibition, hits mostly inhibitors. 4.4% of 360,000 active. AID 504333; also: % is scaled to controls: 0 for no effect and ±100 for the full control effect; nearly all actives have a fitted effect of over 60% in size
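BAZ2B 50 nM plus b-H3(5-23)K14Ac 50 nM, PBS pH 7.4/0.01% Tween-20, 30 min RT; compound added (max 110 uM), 30 min RT; streptavidin donor/Ni-chelate acceptor beads 10 ug/mL final, 20 min dark; AlphaScreen read.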
Starred values were filed as active, the others as inactive; u = inconclusive; x = no result shown; [ ] = remark or other dose. Most compounds without a hit are left out; they make up all but 12% or so of the library. Calls follow the shape of the dose curve; as a rule, active = well fitted curve in the direction sought with a large enough effect; inconclusive = small, poorly fitted or top-dose-only effect, or another doubt; inactive = no such curve, though single readings can be large; an effect the other way counts as inactive or inconclusive. Potency is read from the fitted curve at half-maximal effect.

SMILES	G9a block	HP1b chromo inh	Sfp PPTase inh	JMJD2A Tudor	BAZ2B block
COC1=CC(=Cc2c(N)n3nc(CC(=O)N4CCOCC4)sc3nc2=O)C=C(OC)C1=O	u	3.2%[57 µM]	-3.1%	u	44.7µM*
COc1ccc(OC)c(N2C(=O)C(Cl)=C(N3CCCCC3)C2=O)c1	u	24.6%	5.3%	-16.1%	x
CC(=O)n1nc(-c2ccco2)nc1SCc1ccccc1	44.7µM*	9.9%	-15.1%	-16.2%	-29.4%
CCOC(=O)Cc1csc(NC(=O)c2ccc(Br)cc2)n1	x	25.7%	16.2%	1.7%	u
CC(NC(=O)CSc1nnc(CC(=O)Nc2ccc(Cl)c(Cl)c2)n1C)c1ccccc1 (configuration not stated)	12.6µM*	52.5%	-6.3%	-20.9%	u
COc1cc(NC(=O)c2ccc(=O)[nH]n2)cc(OC)c1OC	-8.8%	14.7%	12.4%	-4.9%	7.4%
O=S(=O)(Nc1ncnc2sc3c(c12)CCC3)c1ccc(Cl)s1	10µM*	20.3%	3.7%	-33.9%	u
CCCN1C(=O)/C(=C\c2ccncc2)SC1=Nc1ccccc1	u	-27.5%	1.1%	u	u
COc1ccccc1N1CC(C(=O)Nc2nnc(SC)s2)CC1=O (configuration not stated)	17.4%[12.7 µM]	14.8%	-20.5%	-2.9%	-9.9%
Cc1ccc(NC(=O)Nc2cccs2)c(C)c1	u	23.2%	x	-18.2%	-32.4%
CC(=O)N1CCN(c2ccc(NS(=O)(=O)c3ccc4c(c3)CC(=O)N4)cc2)CC1	x	x	x	126µM*	x
O=C(Nc1nc(-c2ccccc2)cs1)c1cccc([N+](=O)[O-])c1C(=O)O	50.1µM*	34.0%	6.5%	-20.8%	2.3%
C/C=C/c1ccc(OCCCCNCc2ccco2)c(OC)c1	11.2µM*	u	-23.5%	22.4µM*	39.8µM*
COc1ccc(Cl)c2sc(N(CCN(C)C)C(=O)c3ccc4c(c3)OCCO4)nc12	50.1µM*	-29.9%	x	u	u
CC(C)COc1ccc(C(=O)Nc2ncn[nH]2)cc1	x	20.8%	11.2%	-17.7%	17.9%
Cc1ccc(-n2ncc3c(Nc4ccccc4C)ncnc32)cc1	-26.0%[59 µM]	21.9%	x	-13.8%	0.8%
COc1cc(OC)cc(-c2cc(N)n(S(=O)(=O)c3cccc4nsnc34)n2)c1	u	-15.2%	2.6%	u	u
CCN=c1scc(-c2cccs2)n1/N=C/c1cc(OC)ccc1O	u	14.1µM*	u	39.8µM*	12.6µM*
CCO[C@H]1OC(C(=O)NCc2ccccc2)=C[C@@H](C2CC2)[C@@H]1CCCO	29.2%[12.7 µM]	30.1%	7.4%	3.6%	11.1%
CC(=O)c1cc(C(C)=O)c(C)nc1C	4.7%	50.7%	5.3%	-12.8%[57.1 µM]	5.6%
COc1ccc2c(c1)C(=O)[C@@H](OC(=O)NS(=O)(=O)c1ccc(C)cc1)[C@H](c1ccc(OC)c(Br)c1)O2	x	x	-5.0%	x	x
Cc1ccc(NC(=O)CSCC(=O)N(C)CC(=O)Nc2ccccc2C(F)(F)F)cc1	50.1µM*	20.4%	x	-13.8%	6.4%
Brc1ccc(CN2CCc3nc(N4CCN(c5ncccn5)CC4)ncc3C2)cc1	u	-31.7%	x	44.7µM*	50.1µM*
c1cc(C(c2nnnn2C2CCCC2)N2CCOCC2)ccn1 (configuration not stated)	-39.8%[12.7 µM]	29.8%	-21.4%	-10.5%	9.8%
CCc1ccc(Nc2n[n+](-c3ccccc3)c(-c3cccc(C)c3)s2)cc1	7.6%[2.33 µM]	11.4%	x	79.4µM*	35.5µM*
O=C(NNC(=O)c1cccnc1)NC12CC3CC(CC(C3)C1)C2	0.8%	13.5%	-2.0%	-10.1%	0.4%
COc1ccc(Cn2c(=O)cc(N)n(-c3ccccc3C)c2=O)cc1	22.7%	16.5%	10.6%	-12.1%	1.8%
CN(C)CCCCOc1ccc(F)cc1	8.91µM*	u	-1.6%	0.891µM*	79.4µM*

Source: PubChem BioAssay
